Out of some 5,500 compounds screened, about 2,000 (36%) were called active. About 18% were inconclusive and are not listed. No stated cut-off is given here; in the data, active means normalized growth mostly below about 0.91 (no sharp cut-off); inconclusive means no clear call, values can overlap the other calls; inactive means mostly above about 0.92. This is one part of the list.
Assay: chemical genetic growth profiling, strain panel (AID 1159580);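 further: tested at 20 µM; growth read once vehicle control cultures reached saturation at 30 °C; 1 = growth at the plate median or of vehicle wells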
Settings: S. cerevisiae deletion strains, growth OD
[1] = locus YHR030C, strain SLT2, stronger effect = lower value
[2] = locus YHR079C, strain IRE1, stronger effect = lower value
[3] = locus YJL095W, strain BCK1, stronger effect = lower value
[4] = locus YJR066W, strain TOR1, stronger effect = lower value
[5] = locus YLR113W, strain HOG1, stronger effect = lower value
[6] = locus YNL183C, strain NPR1, stronger effect = lower value
[7] = locus YOR231W, strain MKK1, stronger effect = lower value
[8] = locus YPL256C, strain CLN2, stronger effect = lower value

Measured: normalized growth

CCC(CO)NC(=O)C1C=C2c3cccc4c3c(cn4C)CC2N(C)C1 (stereo unspecified)
inactive: locus YAL013W, strain DEP1, stronger effect = lower value 0.988 | locus YAL040C, strain CLN3, stronger effect = lower value 1.08 | locus YCL061C, strain MRC1 (second series), stronger effect = lower value 0.999 | locus YDR150W, strain NUM1, stronger effect = lower value 1 | locus YDR363W, strain ESC2, stronger effect = lower value 0.972 | locus YER002W, strain NOP16, stronger effect = lower value 0.998 | locus YGR078C, strain PAC10, stronger effect = lower value 1 | locus YGR229C, strain SMI1, stronger effect = lower value 0.999 | locus YMR263W, strain SAP30, stronger effect = lower value 0.994 | locus YMR307W, strain GAS1, stronger effect = lower value 0.962 | locus YNL128W, strain TEP1, stronger effect = lower value 1.02 | locus YNL153C, strain GIM3, stronger effect = lower value 1 | locus YNL175C, strain NOP13, stronger effect = lower value 0.987 | locus YNL197C, strain WHI3, stronger effect = lower value 1.02 | locus YNL224C, strain SQS1, stronger effect = lower value 1 | locus YNL322C, strain KRE1, stronger effect = lower value 0.989 | locus YOR083W, strain WHI5 (second series), stronger effect = lower value 0.988 | locus YPL055C, strain LGE1, stronger effect = lower value 0.997 | locus YPL241C, strain CIN2, stronger effect = lower value 1

Nc1ccc(S(=O)(=O)O)cc1
inactive: [1] 0.992 | [2] 0.987 | [3] 0.998 | [4] 0.966 | [5] 0.976 | [6] 0.939 | [7] 1.01 | [8] 0.97

CC[C@]1(O)CC2CN(CCc3c([nH]c4ccccc34)[C@@](C(=O)OC)(c3cc4c(cc3OC)N(C=O)[C@H]3[C@@](O)(C(=O)OC)[C@H](OC(C)=O)[C@]5(CC)C=CCN6CC[C@]43[C@@H]65)C2)C1 (stereo partly specified)
inactive: locus YAL021C, strain ccr4, stronger effect = lower value 1 | locus YAL026C, strain drs2, stronger effect = lower value 0.984 | locus YAL030W, strain snc1, stronger effect = lower value 0.993 | locus YBL061C, strain skt5, stronger effect = lower value 1 | locus YBR009C, strain hhf1, stronger effect = lower value 0.988 | locus YBR023C, strain chs3, stronger effect = lower value 0.999 | locus YBR171W, strain sec66, stronger effect = lower value 0.978 | locus YBR231C, strain swc5, stronger effect = lower value 1.01 | locus YBR279W, strain paf1, stronger effect = lower value 0.989 | locus YCL011C, strain gbp2, stronger effect = lower value 1.01 | locus YCL016C, strain dcc1, stronger effect = lower value 1.03 | locus YCL061C, strain MRC1, stronger effect = lower value 0.971 | locus YCL069W, strain vba3, stronger effect = lower value 0.968 | locus YCR088W, strain abp1, stronger effect = lower value 0.986 | locus YDL005C, strain med2, stronger effect = lower value 0.985 | locus YDL040C, strain nat1, stronger effect = lower value 0.988 | locus YDR001C, strain nth1, stronger effect = lower value 1 | locus YDR069C, strain doa4, stronger effect = lower value 0.984 | locus YDR137W, strain rgp1, stronger effect = lower value 0.989 | locus YDR159W, strain sac3, stronger effect = lower value 0.994 | locus YDR195W, strain ref2 0.978 | locus YDR297W, strain sur2, stronger effect = lower value 0.982 | locus YDR334W, strain swr1, stronger effect = lower value 0.937 | locus YDR335W, strain msn5, stronger effect = lower value 0.977 | locus YDR392W, strain spt3, stronger effect = lower value 0.987 | locus YEL003W, strain gim4, stronger effect = lower value 0.972 | locus YEL037C, strain rad23, stronger effect = lower value 0.981 | locus YEL061C, strain CIN8 (second series), stronger effect = lower value 0.968 | locus YER015W, strain faa2, stronger effect = lower value 0.997 | locus YER016W, strain bim1, stronger effect = lower value 0.989 | locus YER111C, strain swi4, stronger effect = lower value 0.989 | locus YER155C, strain BEM2 (second series), stronger effect = lower value 0.962 | locus YFR010W, strain ubp6, stronger effect = lower value 0.94 | locus YGL167C, strain pmr1, stronger effect = lower value 0.972 | locus YGL173C, strain kem1, stronger effect = lower value 0.996 | locus YGL227W, strain vid30, stronger effect = lower value 0.985 | locus YGL240W, strain doc1, stronger effect = lower value 0.966 | locus YGL253W, strain hxk2, stronger effect = lower value 1.02 | locus YHR013C, strain ard1, stronger effect = lower value 1 | locus YHR027C, strain rpn1, stronger effect = lower value 0.992 | [1] 0.972 | [2] 0.97 | locus YHR142W, strain chs7, stronger effect = lower value 1.04 | locus YJL092W, strain hpr5, stronger effect = lower value 0.973 | locus YJL095W, strain BCK1 (second series), stronger effect = lower value 0.988 | [3] 0.958 | locus YJL115W, strain asf1, stronger effect = lower value 0.981 | locus YJL129C, strain trk1, stronger effect = lower value 1.01 | locus YJL154C, strain vps35, stronger effect = lower value 0.972 | locus YJL164C, strain tpk1, stronger effect = lower value 0.986 | locus YJL166W, strain qcr8, stronger effect = lower value 0.998 | [4] 0.939 | locus YKL160W, strain elf1, stronger effect = lower value 1.03 | locus YKR026C, strain gcn3, stronger effect = lower value 0.982 | locus YKR091W, strain srl3, stronger effect = lower value 0.999 | locus YLL001W, strain dnm1, stronger effect = lower value 1.01 | locus YLL026W, stronger effect = lower value 0.992 | locus YLL041C, strain sdh2, stronger effect = lower value 0.992 | locus YLR027C, strain aat2, stronger effect = lower value 0.991 | [5] 0.936 | locus YLR221C, strain rsa3, stronger effect = lower value 0.981 | locus YLR258W, strain gsy2, stronger effect = lower value 0.994 | locus YLR262C, strain YPT6 (second series), stronger effect = lower value 0.954 | locus YLR320W, strain mms22, stronger effect = lower value 0.985 | locus YLR342W, strain FKS1, stronger effect = lower value 0.984 | locus YLR357W, strain rsc2, stronger effect = lower value 0.92 | locus YLR370C, strain arc18, stronger effect = lower value 1.01 | locus YLR384C, strain iki3, stronger effect = lower value 1.01 | locus YML120C, strain ndi1, stronger effect = lower value 0.964 | locus YMR058W, strain fet3, stronger effect = lower value 0.982 | locus YMR125W, strain sto1, stronger effect = lower value 0.926 | locus YMR129W, stronger effect = lower value 0.994 | locus YMR205C, strain PFK2, stronger effect = lower value 1.01 | locus YMR231W, strain pep5, stronger effect = lower value 0.986 | locus YNL071W, strain lat1, stronger effect = lower value 0.973 | [6] 0.933 | locus YNL209W, strain ssb2, stronger effect = lower value 1 | locus YNL248C, strain rpa49, stronger effect = lower value 0.991 | locus YNL322C, strain KRE1 (second series), stronger effect = lower value 0.975 | locus YNR049C, strain mso1, stronger effect = lower value 0.975 | locus YOR001W, strain rrp6, stronger effect = lower value 0.945 | locus YOR070C, strain gyp1, stronger effect = lower value 0.999 | locus YOR080W, strain dia2, stronger effect = lower value 0.996 | locus YOR083W, strain WHI5, stronger effect = lower value 1.01 | locus YOR106W, strain vam3, stronger effect = lower value 0.998 | [7] 0.964 | locus YOR265W, strain rbl2, stronger effect = lower value 0.989 | locus YOR270C, strain vph1, stronger effect = lower value 1.04 | locus YOR290C, strain snf2, stronger effect = lower value 1.02 | locus YPL051W, strain arl3, stronger effect = lower value 1.01 | locus YPL078C, strain atp4, stronger effect = lower value 1.04 | locus YPL106C, strain sse1, stronger effect = lower value 0.953 | locus YPL240C, strain hsp82, stronger effect = lower value 0.952 | [8] 1.05

From PubChem BioAssay AID1159580 (chemical genetic matrix, 2015)
